In the library only some 31% were active in any assay of this set; here they are far more common.
CYP2C9 inh: blocks human cytochrome P450 2C9. P11712. CYP2C9 Supersomes, luciferin-H conversion, luminescence. inhibition, % at 5 µM. hit rate 20% among 96,000. AID 777;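 active = blocking of liver enzyme CYP2C9 beyond about 50% at 5 µM, limit read from the data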
CYP2C9 activ: activators of human CYP2C9. recombinant CYP2C9, luciferin-H conversion, luminescence; stronger effect = higher value; factor 1 = untreated enzyme, 0 = blocked. hit rate 1.4% among 96,000. AID 1024. activation factor at 5 µM;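 active = activation factor of 2 or more for CYP2C9 at a 5 µM dose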
CYP2C19 inhib: blocks human cytochrome P450 2C19; hit rate 21% among 96,000; CYP2C19 Supersomes, luciferin-H EGE luminescence, 30 min; inhibition, % at 5 µM;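 active = CYP2C19 inhibition above a set limit at 5 µM in the primary screen, cut at about 50% in these data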
Target sequence (P33261 whole entry, looked up): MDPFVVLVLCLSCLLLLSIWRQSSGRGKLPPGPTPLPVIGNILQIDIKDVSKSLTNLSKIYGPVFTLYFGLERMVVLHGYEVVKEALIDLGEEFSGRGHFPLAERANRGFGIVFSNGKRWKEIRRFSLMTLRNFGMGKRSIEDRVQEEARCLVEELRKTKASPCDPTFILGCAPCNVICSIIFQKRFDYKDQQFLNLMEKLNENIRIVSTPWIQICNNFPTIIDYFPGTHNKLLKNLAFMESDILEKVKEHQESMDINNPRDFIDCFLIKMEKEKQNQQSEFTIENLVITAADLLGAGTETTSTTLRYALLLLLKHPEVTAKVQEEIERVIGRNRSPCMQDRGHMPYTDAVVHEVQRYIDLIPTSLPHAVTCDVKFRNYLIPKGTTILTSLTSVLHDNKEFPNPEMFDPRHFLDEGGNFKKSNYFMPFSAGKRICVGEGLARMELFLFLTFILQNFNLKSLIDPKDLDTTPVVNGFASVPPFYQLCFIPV
CYP2C19 activ: activators of human cytochrome P450 2C19; P33261; recombinant CYP2C19, luciferin-H EGE luminescence; stronger effect = higher value; 0 = fully inhibited enzyme, 1 = untreated enzyme; activation factor at 5 µM; 96,000 tested, under 10 active;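 active = activation factor of at least 2 at 5 µM in the primary screen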
Of the large screens only hits and unclear results are named; the others gave an inactive call.

COc1ccc(OCCn2c(NC(=O)c3ccco3)nc3ccccc32)cc1	none
COc1ccccc1N1CCN(CCC(=O)Nc2ccc3c(c2)OCO3)CC1	CYP2C9 inh 65, CYP2C19 inhib 54
CC(C)OCCCNC(=O)c1sc(=S)n(C)c1N	CYP2C9 inh 67.4, CYP2C19 inhib 57.1
CCC(c1nnnn1C1CCCC1)N(Cc1cccs1)Cc1cc2cc(C)ccc2[nH]c1=O (stereo unspecified)	CYP2C9 activ 2
CCOC(=O)c1sc2ncnc(N3CCN(c4ccc(OC)cc4)CC3)c2c1C	none
COc1ccc(-c2csc(N(CCCN3CCOCC3)C(=O)c3ccco3)n2)cc1	none
CCCCN1C(=O)C(NC(=O)CC(C)C)(C(F)(F)F)C2=C1CC(C)(C)CC2=O (stereo unspecified)	none
CN(C)S(=O)(=O)Nc1ccc2c(c1)Cc1ccccc1-2	CYP2C9 inh 94.2
Cc1ccc(NC(=O)CC2C(=O)NC3CCCCC3N2C(=O)c2ccc(F)cc2)cc1C (stereo unspecified)	CYP2C9 inh 64
Cc1cccc(NC2(C(F)(F)F)N=C(c3ccccc3)NC2=O)n1 (stereo unspecified)	none
COc1cccc(C2C(C#N)=C(N)Oc3cc(C)oc(=O)c32)c1OC (stereo unspecified)	CYP2C9 inh 74
COc1cc(C2Nc3cccc4cccc(c34)N2)ccc1OC(C)=O	none
O=C(OCC(=O)N1CCCc2ccccc21)c1ccc(Br)o1	CYP2C9 inh 51, CYP2C19 inhib 85
O=C(CSc1nnnn1-c1ccccc1)Nc1nc(-c2ccccc2)ns1	none
Cc1csc(Sc2nc3c(c(=O)[nH]c(=O)n3C)n2CCCc2ccccc2)n1	none
COc1ccc(Cc2nnc(NC(=O)c3cccs3)s2)cc1	CYP2C9 inh 69
O=c1cc(CSc2ccc(Cl)cc2)nc(N2CCCCC2)[nH]1	none
CCCCS(=O)(=O)/C=C\C=C/S(=O)(=O)CCCC	none
CS(=O)(=O)NCCSc1nnnn1-c1ccccc1	CYP2C19 inhib 51.5
Clc1ccc(CSCCc2ccncc2)cc1	CYP2C9 inh 100.0, CYP2C19 inhib 100.4
O=C1c2cnccc2CN1Cc1ccccc1	none
CC(=O)c1ccc(NCC(=O)N2CCN(c3ccccc3)CC2)cc1	CYP2C19 inhib 58
CC(=O)n1cc(-c2ccncc2)c2ccccc21	CYP2C9 inh 79.4, CYP2C19 inhib 79.9
Nc1cc(OC(=O)c2cccs2)nn1S(=O)(=O)c1ccccc1	none
O=C(CSc1nnnn1C1CCCCC1)NCCc1ccccc1	none
COc1ccc(OC)c(S(=O)(=O)N2CCCCC2C(=O)O)c1 (stereo unspecified)	none
COc1ccc(C(=O)N2CCCC(c3nc(-c4cccs4)no3)C2)cc1 (stereo unspecified)	CYP2C9 inh 73.8, CYP2C19 inhib 83.6
CCOC(=O)N1CCN(c2c(NCc3ccc(Cl)cc3)c(=O)c2=O)CC1	CYP2C9 inh 64
Cc1cc(NC(=O)C2CCC2)n(-c2ccccn2)n1	CYP2C9 activ 3
CCC(CC)NC(=O)Cc1ccccc1[N+](=O)[O-]	none
c1ccc2c(c1)ncn2-c1ccc(-c2ccnc(-c3ccncc3)n2)cc1	CYP2C9 inh 87.3, CYP2C19 inhib 86.2
Cc1cc2nsnc2c(S(=O)(=O)NCC(=O)O)c1C	none
C=CCn1c(SCc2cccc3ccccc23)nnc1-c1cccnc1	CYP2C19 inhib 89
Nc1nc(SCc2ccccc2)[nH]c(=O)c1-c1ccccc1	none
Cc1cc(C)c([N+](=O)[O-])cc1-c1ccc(/C=N/c2c(-c3ccco3)nc3ccccn23)o1	none
COc1cccc(NC(=O)CN2CCN(c3ccc(F)cc3)CC2)c1	none
Cc1ccc(C(=O)OCC(=O)Nc2ncc(C(F)(F)F)cc2Cl)cc1NC(=O)c1ccco1	none
CC1(C)CC(=O)C=C(NCC2CCCO2)C1 (stereo unspecified)	none
COc1cc(C2NC(=O)NC(C)=C2C(=O)OC2CCCC(C)C2)ccc1O (stereo unspecified)	none
O=S(=O)(O)c1nc2ccccc2n1Cc1ccccc1	none
CCOc1ccc(C2C=C(c3ccc(C)cc3)Nc3nnnn32)cc1 (stereo unspecified)	CYP2C9 inh 84, CYP2C19 inhib 83
CCOc1c(Cl)cc(CNC(C)(C)CC(C)(C)C)cc1OC	CYP2C19 inhib 91

Assay outcomes (PubChem BioAssay)
